Assay results published in PubChem BioAssay AID1851 (National Center for Advancing Translational Sciences (NCATS), 2009).
Among all 16,000 compounds or so, about 2,600 (16%) were called active. Another 20% or so got no clear call; they are omitted. The call rests on the fitted dose curve; in most records, active means well fitted curve in the direction sought with a large enough effect; inconclusive means small, poorly fitted or top-dose-only effect, or effect the other way; inactive means no such curve, though single readings can be large or run the other way. Not all results are given here. Where a structure was tested more than once in an assay, its records may differ in their call. Square brackets hold non-standard residues; d marks the D form. Peptide text beside a SMILES is read from it. * marks the point of attachment. ξ: configuration not given here. Cbz = O=C(OCc1ccccc1)*; ξA = CC(N)C(=O)O

Biological target: Cytochrome P450 2D6 (Homo sapiens) (UniProt P10635)
Assay: Cytochrome panel assay with activity outcomes
Conditions: recombinant CYP, pro-luciferin dealkylation, luminescence, p450-cyp2d6; series mostly up to 57.1 µM
On the % scale 0 is the no-effect control and ±100 the full control effect.

Chain of Cytochrome P450 2D6 (Homo sapiens) (P10635 whole entry, looked up): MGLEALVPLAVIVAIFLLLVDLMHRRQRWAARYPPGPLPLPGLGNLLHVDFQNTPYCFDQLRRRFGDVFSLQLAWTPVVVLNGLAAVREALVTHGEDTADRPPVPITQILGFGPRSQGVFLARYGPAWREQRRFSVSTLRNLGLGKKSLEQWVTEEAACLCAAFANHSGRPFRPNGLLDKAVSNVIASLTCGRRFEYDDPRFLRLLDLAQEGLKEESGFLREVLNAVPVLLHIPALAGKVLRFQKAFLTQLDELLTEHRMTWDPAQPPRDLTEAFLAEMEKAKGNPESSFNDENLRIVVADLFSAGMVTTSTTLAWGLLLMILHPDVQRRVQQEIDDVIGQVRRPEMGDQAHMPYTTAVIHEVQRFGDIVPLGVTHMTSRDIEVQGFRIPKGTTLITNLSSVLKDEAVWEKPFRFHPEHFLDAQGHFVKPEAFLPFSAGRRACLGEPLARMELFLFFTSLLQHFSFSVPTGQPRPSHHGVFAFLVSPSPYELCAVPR

| SMILES | AC50 | activity, negative = inhibition |
| --- | --- | --- |
| CO[C@]1(NC(=O)[C@H](C(=O)O)c2ccc(O)cc2)C(=O)N2C(C(=O)O)=C(CSc3nnnn3C)CO[C@H]21 | inactive | – |
| C=CCNc1sc(C(=O)c2ccc(C)cc2)c(N)c1C#N | inactive | – |
| N[C@@H](Cn1cc(I)c(=O)n(Cc2ccc(C(=O)O)cc2)c1=O)C(=O)O | 2.51 µM (active) | – |
| COc1ccc2c(c1)CCc1sc(NC(=O)c3ccc(C)cc3)nc1-2 | inactive | – |
| CCOc1ccc2[nH]c(=O)c(CN(CCc3ccccc3)C(=O)N3CCOCC3)cc2c1 | inactive | – |
| CCOc1ccc(C(CC(=O)O)NC(=O)COc2ccccc2)cc1 (stereo not given) | inactive | – |
| CC1=C(CC(=O)O)c2cc(F)ccc2/C1=C\c1ccc(S(C)=O)cc1 (stereo not given) | inactive | – |
| CCOC(=O)NC(NC(=O)OCC)C(=O)c1ccc(F)cc1 | inactive | – |
| Cc1cccc(CNc2ncnc3ccc(-c4ccc5c(c4)OCO5)cc23)c1 | 0.501 µM (active) | – |
| CCCS(=O)(=O)N1CCCC(C(=O)N2CCN(c3ccccc3)CC2)C1 (stereo not given) | inactive | – |
| COc1ccc2nc(NC(=O)CSc3nnc(C)s3)sc2c1 | inactive | – |
| CCN(CC)CCCNC(=O)CC1Sc2ccccc2NC1=O (stereo not given) | 5.01 µM (active) | – |
| CC(C)NC(=O)COC(=O)c1cc(=O)[nH]c2ccccc12 | inactive | – |
| CCCCNC(=S)NNC(=O)CCn1nc(C)c(Br)c1C | inactive | – |
| O=C(Nc1cccc(-c2nc3ncccc3o2)c1)c1sc2cc(Cl)ccc2c1Cl | inactive | – |
| COC(=O)c1sccc1NC(=O)c1cc(-c2ccc(C)cc2C)nc2ccccc12 | inactive | – |
| O=c1c(-c2ccccc2)nc2cnc(N3CCNCC3)nc2n1C1CC1 | inactive | – |
| Cc1cccc(Oc2coc3cc(OC(=O)c4cccs4)ccc3c2=O)c1 | inactive | – |
| COc1ccc(CCNc2nc(-c3cccnc3)cs2)cc1OC | 7.08 µM (active) | – |
| CCOC(=O)c1cnc(N(C)C)nc1SC(=N)N | – | -3.04% [at 11.4 µM] (inactive) |
| O=C(c1ccc2c(=O)n(Cc3ccco3)c(=S)[nH]c2c1)N1CCN(c2ccccc2)CC1 | inactive | – |
| O=C=Nc1ccc(Cc2ccc(N=C=O)cc2)cc1 (tested in a mixture with another compound) | – | 6.78% [at 11.4 µM] (inactive) |
| Cc1cc(C)n(-c2ccc(F)cc2)c(=O)c1C(=O)O | inactive | – |
| COc1ccc(C(=O)NC2CCN(C(=S)Nc3cccc(C)c3)CC2)cc1 | inactive | – |
| COc1cccc(NC(=O)Cc2c(C(=O)O)[nH]c3ccccc23)c1 | inactive | – |

| SMILES | AC50 | activity, negative = inhibition |
| --- | --- | --- |
| C[N+](C)(C)CCOC(N)=O | inactive | – |
| Cc1cc(C)nc(NS(=O)(=O)c2ccc(N)cc2)n1 | inactive | – |
| COc1ccc(C2C(C#N)=C(N)N(Nc3ccccc3)C3=C2C(=O)CC(C)(C)C3)cc1C (stereo not given) | inactive | – |
| CNc1ncnc2c1ncn2[C@@H]1O[C@H](CO)[C@@H](O)[C@@H]1O | inactive | – |
| CC/C(=N/Nc1ccccc1)c1cnnc(SC)n1 | inactive | – |
| COc1cccc2[nH]c3c(N4CC(C)CC(C)C4)ncnc3c12 (stereo not given) | 2 µM (active) | – |
| COc1ccccc1N1CCN(CCN2C(=O)CC3(CCCC3)CC2=O)CC1 | inactive | – |
| O=C(O)Cn1ccnc1[N+](=O)[O-] | – | 0.12% [at 11.4 µM] (inactive) |
| COc1ccc(NC(=O)c2cc(S(=O)(=O)N3CCS(=O)(=O)CC3)ccc2Cl)cc1 | inactive | – |
| CC(C)Oc1ccc2ccccc2c1C=O | inactive | – |
| CC(C)C[C@H](NC(=O)[C@@H](O)[C@@H](N)Cc1ccccc1)C(=O)O | inactive | – |
| Cc1cccc(/C=N\Nc2cn[nH]c(=O)c2Cl)c1 | inactive | – |
| COc1ccccc1CC(=O)O/N=C(\N)Cc1cccc2ccccc12 | inactive | – |
| COC(=O)c1cc2c(ccn2-c2ccc(F)cc2)n1C(C)C | inactive | – |
| Cn1c(=O)c(-c2cccs2)nc2cncnc21 | inactive | – |
| Cc1ccc(/C=C/c2nnc(-c3ccc(C)cc3)o2)cc1 | inactive | – |
| Cc1[nH]n(-c2ccccc2)c(=O)c1CCOC(=O)c1ccc(C(F)(F)F)cc1 | inactive | – |
| N#C/C(=C\c1ccc(Oc2ccc(C(F)(F)F)cc2[N+](=O)[O-])cc1)c1nc2ccccc2[nH]1 | inactive | – |
| COc1ccccc1NC(=O)CN1CCN(c2ccccc2F)CC1 | inactive | – |
| Cc1c(Cl)cccc1NC(=O)C[C@H]1Sc2ccccc2NC1=O | – | -12% [at 11.4 µM] (inactive) |
| O=C(CCCCC(=O)Nc1c(I)cc(I)c(C(=O)O)c1I)Nc1c(I)cc(I)c(C(=O)O)c1I | inactive | – |
| Cc1noc(C)c1-c1cc(NCc2ccccc2)ncn1 | inactive | – |
| COc1ccc(C)cc1NC(=O)CN1CCN(S(=O)(=O)c2ccc(F)cc2)CC1 | inactive | – |
| CS(=O)(=O)N1CCC2(CCN(C(=O)Nc3cccc(F)c3)CC2)CC1 | inactive | – |
| COc1cccc(N(CC(=O)Nc2cccc(C(C)=O)c2)S(C)(=O)=O)c1 | 0.141 µM (active) | – |

| SMILES | AC50 | activity, negative = inhibition |
| --- | --- | --- |
| CC1(C)CCCN(C(=O)c2coc(=O)c(Br)c2)C1 | inactive | – |
| CC(C)n1c(N2CCN(C(=O)Nc3ccccc3)CC2)nc2ccccc21 | inactive | – |
| O=C(O)CCC(=O)N1CCc2cc(S(=O)(=O)NCc3cccs3)ccc21 | inactive | – |
| O=c1oc2c(CN3CCOCC3)c(O)ccc2c2ccccc12 | 2 µM (active) | – |
| COc1ccc(OC)c(Nc2nc(-c3cccc([N+](=O)[O-])c3)nc3ccccc23)c1 | inactive | – |
| COC(=O)CNC(=O)C(C)NC(=O)CNC(=O)OCc1ccccc1 (stereo not drawn) (Cbz-Gly-[ξA]-Gly-OMe) | inactive | – |
| O=C(Cn1ccnc1[N+](=O)[O-])NCCO | inactive | – |
| Cc1ccc(C2(C)NC(=O)N(CC(=O)Nc3cc(C)on3)C2=O)cc1 (stereo not given) | inactive | – |
| CCOC(=O)c1sc2c(c1C)c(=O)c(C(=O)OCC)cn2CC | inactive | – |
| O=c1c2ccccc2nc(SCc2ccccc2Cl)n1Cc1ccccc1 | inactive | – |
| O=C(NCc1ccccn1)C1CC(c2ccc(Cl)c(Cl)c2)=NO1 (stereo not given) | inactive | – |
| COc1ccccc1C(=O)NC(=S)N1CCCc2ccccc21 | inactive | – |
| COC(=O)N1CCC2(CCCN(Cc3ccccc3OC)C2)CC1 | 3.16 µM (active) | – |
| CC(C)Cn1cnc2c(SCc3ccccn3)nc(N)nc21 | – | 6.1% [at 11.4 µM] (inactive) |
| CCOC(=O)c1c(NC(=O)C2C3CCC(O3)C2C(=O)O)sc(C)c1-c1ccc(C)cc1 (stereo not given) | inactive | – |
| Cc1ccc(OCCCC(=O)NCc2ccco2)cc1 | inactive | – |
| CS(=O)(=O)N1CCC[C@@]2(CCN(c3ncccn3)C2)C1 | inactive | – |
| O=[N+]([O-])c1ccc(-c2cnc(SCc3ccccc3Cl)[nH]2)cc1 | 12.6 µM (active) | – |
| CCCn1nc(Oc2nc(NCC)nc(NC(C)C)n2)ccc1=O | inactive | – |
| CCCOc1ccc(C(=O)NC(=S)Nc2nc3ccc(C)cc3s2)cc1 | inactive | – |
| N#Cc1ccc(C(=O)Nc2ccc(N3CCN(C(=O)c4ccco4)CC3)cc2)c(F)c1 | inactive | – |
| Cc1nn(-c2ccccc2)c(N2CCCCC2)c1/C=N/O | inactive | – |
| CN1CCN([C@@H](c2ccccc2)c2ccc(Cl)cc2)CC1 | 2 µM (active) | – |
| Cc1nc2cncnc2n(C2CC2)c1=O | inactive | – |
| O=C(NCCCN1CCOCC1)c1cc2c(s1)CSC2 | 1.26 µM (active) | – |

| SMILES | AC50 | activity, negative = inhibition |
| --- | --- | --- |
| O=C(N/N=C1/C[C@@H](O)[C@@H](O)[C@@H]2[C@H]3C(=O)N(c4ccc(F)cc4F)C(=O)[C@@H]3CC[C@H]12)OCc1ccccc1 | – | -17.3% [at 11.4 µM] (inactive) |
| CN(C)Cc1ccccc1-c1nc(N2CCOCC2)c2ccccc2n1 | 7.94 µM (active) | – |
| COc1ccc(Oc2nc(C)cc(C)c2S(C)(=O)=O)cc1 | inactive | – |
| CC(=O)Nc1ccc(S(=O)(=O)NCC2CCC(C(=O)NCCC(C)C)CC2)cc1 (stereo not given) | inactive | – |
| COc1cccc(Nc2ncc3nc(CCc4ccccc4)c(=O)n(CCC#N)c3n2)c1 | inactive | – |
| O=C(NC1(C(F)(F)F)C(=O)Nc2c1c(=O)[nH]c(=O)n2-c1ccc(F)cc1)c1cccnc1 (stereo not given) | inactive | – |
| COCCNC(=O)COc1ccc(Oc2ccccc2)cc1 | inactive | – |
| CO[C@@H]1COC(=O)C/C=C\[C@H](C)[C@H](OC)COC(=O)[C@H]2CCCN2C(=O)C/C=C\[C@H]1C | – | 6.57% [at 11.4 µM] (inactive) |
| Cc1ccc(C(=O)N/N=C\c2ccc[nH]2)cc1[N+](=O)[O-] | inactive | – |
| C[N+]1(CCOc2ccc([N+](=O)[O-])cc2)CCOCC1 | inactive | – |
| COC(=O)Cn1c(CN(Cc2ccccc2)Cc2ccccc2)nc2c1c(=O)[nH]c(=O)n2C | inactive | – |
| CCOc1ccc(-c2nnn(CC(=O)Nc3cc(OC)ccc3OC)n2)cc1OCC | inactive | – |
| O=C(Cn1ccc2ccccc2c1=O)N1CCN(c2cccc(Cl)c2)CC1 | inactive | – |
| O=C(NCCC[N+]1=CC=N[C@H]1c1ccccc1)N1CCCc2nc(-c3ccc(Br)cc3)ccc21 | 0.0794 µM (active) | – |
| Fc1ccc2c(c1)C1C=CCC1C(c1cc3c(cc1Br)OCO3)N2 (stereo not given) | inactive | – |
| Cn1c(=O)c2[nH]c(CCS)nc2n(C)c1=O | – | 4.9% [at 11.4 µM] (inactive) |
| Cn1c(-c2ccc(Br)cc2)cnc1NCc1cccnc1 | 0.501 µM (active) | – |
| COC(=O)C1=CO[C@@H](C)[C@H]2CN3CCc4c([nH]c5ccccc45)[C@@H]3C[C@H]12 | 0.002 µM (active) | – |
| O=C(CN1C(=O)C2C3C=CC(C3)C2C1=O)Nc1ccc(C(=O)O)cc1 (stereo not given) | inactive | – |
| C/C(=C\C(=O)c1ccc(Br)cc1)NCc1ccc2c(c1)OCO2 | 7.94 µM (active) | – |
| Cc1cc(NC(=O)CN2C(=O)NC(C)(c3ccc(OC(F)F)cc3)C2=O)no1 (stereo not given) | inactive | – |
| Cc1ccc(-n2ccnc2SCC(=O)N(CC(C)C)C2CCS(=O)(=O)C2)c(C)c1 (stereo not given) | inactive | – |
| Cc1ccc(OCC(=O)NNC(=O)C2CCN(c3ncccn3)CC2)cc1 | inactive | – |
| CC(C)N(CCC(=O)c1ccc2ccccc2c1)Cc1ccccc1 | 2 µM (active) and inactive | – |
| O=C(Nc1ccccc1C(=O)NCC1CCCO1)c1ccc(Cl)cc1Cl (stereo not given) | inactive | – |
